Test results from PubChem BioAssay (NCATS).
Records with an inconclusive call do not appear. A call without a number means that no potency is given here. The source made the active and inactive calls. Calls follow the shape of the dose curve; as a rule, active = well fitted activation curve with a large enough effect; inconclusive = small, poorly fitted or top-dose-only effect; inactive = flat fitted curve, though single readings scatter.

Test: Primary redox qHTS assay for identification of artifact compounds. (AID 1845223)
Settings: Amplex Red/HRP redox cycling with DTT, fluorescence; series mostly up to 53.8 µM
How it was run: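 Amplex Red (25 uM) and HRP (250 mU/mL) in HBSS, with compounds for 15 min, then 250 uM DTT for 30 min, room temperature, dark. Fluorescence 525/598 nm read; normalized to DMSO and 10 uM DA3003; Hill fit.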
In the case of O=C(O)CCc1ccc(NCc2cccc3c2CCCN3CCOc2ccccc2)cc1F, the Potency is reported as “inactive”.
In the case of CC(=O)O[C@@]1(C)[C@@H]2CC(=C(C)C)C(=O)C[C@@]2(C)CC[C@H]1OC(=O)C1(C)OC1C (stereo partly drawn), the Potency is reported as “inactive”.
For COc1cc(O)cc2c1C(=O)OC(C)C2 (stereo not drawn), the Potency was “inactive”.
